# Laboratory results reported in ChEMBL document CHEMBL1961873, “Compounds: GSK PKIS; Assays: Nanosyn kinase panel” (2012).
# Key:
# [1] = target: Fibroblast growth factor receptor 4 (Homo sapiens) (UniProt P22455); conditions: at 1 µM;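 note: reported figure is the averaged percent inhibition of FGFR4, from the GSK PKIS kinase screening panel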
# [2] = target: Tyrosine-protein kinase Fgr (Homo sapiens) (UniProt P09769); conditions: at 0.1 µM
# [3] = target: Tyrosine-protein kinase Fgr (Homo sapiens) (UniProt P09769); conditions: at 1 µM
# [4] = target: Vascular endothelial growth factor receptor 1 (Homo sapiens) (UniProt P17948); conditions: at 0.1 µM
# Chain of Vascular endothelial growth factor receptor 1 (Homo sapiens) (P17948 whole entry): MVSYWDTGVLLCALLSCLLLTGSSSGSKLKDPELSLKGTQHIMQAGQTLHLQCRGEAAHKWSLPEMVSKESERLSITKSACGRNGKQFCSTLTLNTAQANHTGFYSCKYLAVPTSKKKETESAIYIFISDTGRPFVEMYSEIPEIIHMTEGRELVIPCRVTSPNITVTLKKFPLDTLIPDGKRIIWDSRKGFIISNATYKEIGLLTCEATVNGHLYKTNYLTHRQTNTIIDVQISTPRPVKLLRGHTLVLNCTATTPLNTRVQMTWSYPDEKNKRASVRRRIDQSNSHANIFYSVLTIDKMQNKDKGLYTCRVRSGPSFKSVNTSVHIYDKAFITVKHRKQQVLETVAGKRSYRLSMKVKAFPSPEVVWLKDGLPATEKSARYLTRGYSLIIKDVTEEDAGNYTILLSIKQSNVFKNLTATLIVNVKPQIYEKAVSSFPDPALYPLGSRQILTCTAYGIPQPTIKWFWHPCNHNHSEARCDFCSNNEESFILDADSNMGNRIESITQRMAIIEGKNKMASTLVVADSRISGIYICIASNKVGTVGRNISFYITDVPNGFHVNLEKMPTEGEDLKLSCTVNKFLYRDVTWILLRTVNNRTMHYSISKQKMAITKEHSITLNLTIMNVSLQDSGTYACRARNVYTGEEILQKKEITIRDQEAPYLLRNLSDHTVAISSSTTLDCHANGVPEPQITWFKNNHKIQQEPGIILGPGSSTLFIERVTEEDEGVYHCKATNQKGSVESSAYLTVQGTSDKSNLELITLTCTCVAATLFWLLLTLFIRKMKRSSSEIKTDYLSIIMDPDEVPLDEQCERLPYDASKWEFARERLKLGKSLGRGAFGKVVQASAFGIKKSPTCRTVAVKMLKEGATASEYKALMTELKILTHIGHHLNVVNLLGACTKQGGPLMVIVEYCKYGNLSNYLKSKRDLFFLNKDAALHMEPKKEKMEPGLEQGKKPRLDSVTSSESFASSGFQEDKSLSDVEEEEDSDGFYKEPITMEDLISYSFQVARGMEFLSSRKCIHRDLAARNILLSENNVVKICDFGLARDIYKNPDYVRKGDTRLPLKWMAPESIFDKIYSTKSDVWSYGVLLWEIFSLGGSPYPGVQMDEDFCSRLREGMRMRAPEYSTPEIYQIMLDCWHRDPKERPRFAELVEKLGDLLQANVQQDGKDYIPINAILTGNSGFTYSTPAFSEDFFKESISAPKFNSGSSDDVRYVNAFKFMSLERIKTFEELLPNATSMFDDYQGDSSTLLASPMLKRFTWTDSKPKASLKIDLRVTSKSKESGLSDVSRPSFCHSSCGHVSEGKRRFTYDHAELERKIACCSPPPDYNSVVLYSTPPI
# [5] = target: Vascular endothelial growth factor receptor 1 (Homo sapiens) (UniProt P17948); conditions: at 1 µM
# [6] = target: Receptor-type tyrosine-protein kinase FLT3 (Homo sapiens) (UniProt P36888); conditions: at 0.1 µM
# [7] = target: Receptor-type tyrosine-protein kinase FLT3 (Homo sapiens) (UniProt P36888); conditions: at 1 µM
# [8] = system: T1, Receptor-type tyrosine-protein kinase FLT3 (Homo sapiens), P36888 [D835Y]; conditions: at 0.1 µM
# T1 sequence (whole entry): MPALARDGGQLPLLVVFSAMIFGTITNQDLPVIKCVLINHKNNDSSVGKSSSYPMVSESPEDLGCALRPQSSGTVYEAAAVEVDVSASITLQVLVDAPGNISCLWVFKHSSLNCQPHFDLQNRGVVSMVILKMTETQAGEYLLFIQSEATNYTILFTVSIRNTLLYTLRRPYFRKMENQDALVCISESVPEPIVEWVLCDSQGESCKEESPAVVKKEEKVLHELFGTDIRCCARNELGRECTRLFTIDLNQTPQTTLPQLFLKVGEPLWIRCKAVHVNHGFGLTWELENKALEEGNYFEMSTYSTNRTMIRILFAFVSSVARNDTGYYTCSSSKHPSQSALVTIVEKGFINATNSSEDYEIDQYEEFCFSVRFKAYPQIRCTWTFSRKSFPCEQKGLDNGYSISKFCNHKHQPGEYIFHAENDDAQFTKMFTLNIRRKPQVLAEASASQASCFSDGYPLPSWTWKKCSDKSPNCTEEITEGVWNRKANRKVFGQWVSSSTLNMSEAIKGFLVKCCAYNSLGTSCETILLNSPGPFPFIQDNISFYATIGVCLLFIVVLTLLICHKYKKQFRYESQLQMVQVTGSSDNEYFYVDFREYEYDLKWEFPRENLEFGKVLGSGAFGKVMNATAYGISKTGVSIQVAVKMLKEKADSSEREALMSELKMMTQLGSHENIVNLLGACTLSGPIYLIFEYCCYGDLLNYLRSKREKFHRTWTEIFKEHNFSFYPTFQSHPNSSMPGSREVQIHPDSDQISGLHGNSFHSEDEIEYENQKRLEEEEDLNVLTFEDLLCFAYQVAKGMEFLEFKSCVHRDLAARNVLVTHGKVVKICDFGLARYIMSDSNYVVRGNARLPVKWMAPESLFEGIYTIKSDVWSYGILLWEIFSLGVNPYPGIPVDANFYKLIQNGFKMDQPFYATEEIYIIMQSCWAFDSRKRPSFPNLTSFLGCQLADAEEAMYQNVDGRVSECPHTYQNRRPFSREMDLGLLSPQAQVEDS
# [9] = target: Non-receptor tyrosine-protein kinase TYK2 (Homo sapiens) (UniProt P29597); conditions: at 1 µM;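 note: values are mean percent inhibition of TYK2 kinase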
# Chain of Non-receptor tyrosine-protein kinase TYK2 (Homo sapiens) (P29597 whole entry): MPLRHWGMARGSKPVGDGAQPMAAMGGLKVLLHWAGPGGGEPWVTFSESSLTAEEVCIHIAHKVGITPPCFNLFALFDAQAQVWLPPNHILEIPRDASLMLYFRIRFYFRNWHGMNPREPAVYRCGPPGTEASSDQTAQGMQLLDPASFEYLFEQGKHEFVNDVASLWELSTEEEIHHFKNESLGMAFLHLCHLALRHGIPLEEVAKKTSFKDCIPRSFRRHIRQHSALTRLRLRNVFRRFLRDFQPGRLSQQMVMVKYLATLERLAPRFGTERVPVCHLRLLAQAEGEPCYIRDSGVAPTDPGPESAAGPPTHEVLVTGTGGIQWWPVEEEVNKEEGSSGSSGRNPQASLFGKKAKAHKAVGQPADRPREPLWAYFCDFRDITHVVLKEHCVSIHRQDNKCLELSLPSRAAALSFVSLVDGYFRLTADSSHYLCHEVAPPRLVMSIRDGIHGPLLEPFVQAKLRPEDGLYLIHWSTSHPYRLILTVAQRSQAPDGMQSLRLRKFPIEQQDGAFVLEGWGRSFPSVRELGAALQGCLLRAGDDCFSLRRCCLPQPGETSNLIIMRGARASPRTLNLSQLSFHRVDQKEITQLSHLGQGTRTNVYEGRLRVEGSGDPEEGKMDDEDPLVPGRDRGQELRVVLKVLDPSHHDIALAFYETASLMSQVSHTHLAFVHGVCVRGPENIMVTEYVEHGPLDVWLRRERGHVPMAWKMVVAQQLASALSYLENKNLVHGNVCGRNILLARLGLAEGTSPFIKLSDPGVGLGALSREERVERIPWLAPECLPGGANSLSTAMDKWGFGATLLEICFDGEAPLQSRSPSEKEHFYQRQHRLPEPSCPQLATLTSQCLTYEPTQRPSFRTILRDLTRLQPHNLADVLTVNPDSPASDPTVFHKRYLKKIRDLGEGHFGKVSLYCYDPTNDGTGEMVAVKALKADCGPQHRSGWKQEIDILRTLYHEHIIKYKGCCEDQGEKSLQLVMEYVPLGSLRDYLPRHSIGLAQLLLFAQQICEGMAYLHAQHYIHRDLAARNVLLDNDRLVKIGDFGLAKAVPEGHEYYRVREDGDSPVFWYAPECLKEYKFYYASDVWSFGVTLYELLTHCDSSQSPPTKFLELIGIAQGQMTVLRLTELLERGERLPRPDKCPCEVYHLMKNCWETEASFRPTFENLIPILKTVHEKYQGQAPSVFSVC
# [10] = target: T2, Tyrosine-protein kinase receptor TYRO3 (Homo sapiens) (UniProt Q06418); conditions: at 0.1 µM;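 note: reported percentages are averaged inhibition values of TYRO3 kinase activity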
# T2 sequence (whole entry): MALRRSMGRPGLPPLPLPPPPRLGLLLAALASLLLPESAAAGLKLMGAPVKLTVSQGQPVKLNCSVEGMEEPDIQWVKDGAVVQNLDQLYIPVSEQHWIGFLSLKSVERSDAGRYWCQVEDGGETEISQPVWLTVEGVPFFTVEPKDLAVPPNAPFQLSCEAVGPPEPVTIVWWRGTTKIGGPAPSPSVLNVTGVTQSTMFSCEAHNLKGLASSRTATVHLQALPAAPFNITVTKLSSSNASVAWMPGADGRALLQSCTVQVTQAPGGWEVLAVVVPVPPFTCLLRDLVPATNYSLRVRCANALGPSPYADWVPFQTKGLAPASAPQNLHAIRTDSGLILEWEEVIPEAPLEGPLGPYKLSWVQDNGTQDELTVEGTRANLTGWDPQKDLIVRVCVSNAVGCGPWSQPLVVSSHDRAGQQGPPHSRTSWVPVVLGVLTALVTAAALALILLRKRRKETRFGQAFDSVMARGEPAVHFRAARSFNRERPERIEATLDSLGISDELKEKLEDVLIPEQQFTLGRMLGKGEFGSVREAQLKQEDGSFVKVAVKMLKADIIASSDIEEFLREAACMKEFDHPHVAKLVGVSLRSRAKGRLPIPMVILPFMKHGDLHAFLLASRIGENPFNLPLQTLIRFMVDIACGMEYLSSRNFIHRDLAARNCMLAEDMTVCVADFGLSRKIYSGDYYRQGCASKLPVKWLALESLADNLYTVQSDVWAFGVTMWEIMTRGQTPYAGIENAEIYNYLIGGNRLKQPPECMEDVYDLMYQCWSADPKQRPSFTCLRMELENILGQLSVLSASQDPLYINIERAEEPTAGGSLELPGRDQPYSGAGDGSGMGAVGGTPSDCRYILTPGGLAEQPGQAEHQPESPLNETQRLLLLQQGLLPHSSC
# Chain of Fibroblast growth factor receptor 4 (Homo sapiens) (P22455 22-802 limits assumed): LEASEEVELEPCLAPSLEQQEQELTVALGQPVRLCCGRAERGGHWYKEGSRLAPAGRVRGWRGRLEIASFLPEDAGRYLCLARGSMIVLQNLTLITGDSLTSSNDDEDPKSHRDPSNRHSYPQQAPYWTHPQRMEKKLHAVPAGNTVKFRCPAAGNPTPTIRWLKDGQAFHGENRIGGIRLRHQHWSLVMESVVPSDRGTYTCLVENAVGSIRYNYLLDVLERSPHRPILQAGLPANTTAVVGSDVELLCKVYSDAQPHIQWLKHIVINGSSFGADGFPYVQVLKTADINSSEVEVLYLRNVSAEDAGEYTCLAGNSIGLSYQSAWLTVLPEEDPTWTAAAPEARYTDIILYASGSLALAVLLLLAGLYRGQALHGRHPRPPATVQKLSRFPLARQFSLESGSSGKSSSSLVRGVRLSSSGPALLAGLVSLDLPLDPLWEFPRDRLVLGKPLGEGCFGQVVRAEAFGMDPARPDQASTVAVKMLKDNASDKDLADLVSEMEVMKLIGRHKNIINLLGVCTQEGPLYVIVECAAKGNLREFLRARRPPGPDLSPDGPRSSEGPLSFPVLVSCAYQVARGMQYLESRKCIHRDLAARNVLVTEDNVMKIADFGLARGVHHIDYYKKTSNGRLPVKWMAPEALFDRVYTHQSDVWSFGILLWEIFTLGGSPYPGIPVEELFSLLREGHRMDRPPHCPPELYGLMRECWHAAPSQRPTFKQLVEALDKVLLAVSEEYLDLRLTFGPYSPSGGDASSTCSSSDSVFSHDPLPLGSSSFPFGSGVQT
# Chain of Tyrosine-protein kinase Fgr (Homo sapiens) (P09769 2-529 limits assumed): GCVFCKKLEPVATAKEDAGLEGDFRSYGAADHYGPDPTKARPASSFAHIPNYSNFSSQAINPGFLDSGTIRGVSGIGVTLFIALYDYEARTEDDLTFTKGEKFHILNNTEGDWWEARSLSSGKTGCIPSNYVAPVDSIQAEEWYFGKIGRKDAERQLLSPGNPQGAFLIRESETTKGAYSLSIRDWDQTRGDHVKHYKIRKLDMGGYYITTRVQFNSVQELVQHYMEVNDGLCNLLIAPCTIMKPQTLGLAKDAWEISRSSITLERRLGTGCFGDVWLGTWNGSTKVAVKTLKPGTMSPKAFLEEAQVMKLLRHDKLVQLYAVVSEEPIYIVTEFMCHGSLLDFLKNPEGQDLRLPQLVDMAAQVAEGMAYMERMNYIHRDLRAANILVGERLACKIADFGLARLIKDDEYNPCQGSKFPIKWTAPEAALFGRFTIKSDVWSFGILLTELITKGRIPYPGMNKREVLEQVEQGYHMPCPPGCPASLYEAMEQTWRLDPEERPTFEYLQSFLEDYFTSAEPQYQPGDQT
Compound,inhibition [1] [%],inhibition [2] [%],inhibition [3] [%],inhibition [4] [%],inhibition [5] [%],inhibition [6] [%],inhibition [7] [%],inhibition [8] [%],inhibition [9] [%],inhibition [10] [%]
CC1=C(C(=O)Nc2ccc3[nH]ncc3c2)C(c2ccc(F)cc2)N=C(c2ccc(C(F)(F)F)nc2)N1 (stereo not given),4.41,1.36,7.33,2.08,3.96,-0.83,4.45,-1.1,-2.96,2.47
NS(=O)(=O)c1ccc(N/N=C2\C(=O)Nc3ccc(C(=O)NCc4ccncc4)cc32)cc1,2.18,4.24,12.5,2.5,10.3,2.9,11.4,3.79,0.98,2.32
CNC(=O)c1ncccc1Nc1nc(Nc2cc3c(cc2OC)CCCN3C(=O)CN(C)C)nc2[nH]ccc12,0.76,1.73,7.26,0.02,-0.67,3.6,4.13,1.41,-1.39,4.43
CN1CCC(n2cnc(-c3ccc(F)cc3)c2-c2ccnc(NCCO)n2)CC1,0.38,5.33,2.78,1.32,3.27,1.5,5.56,-2.58,-4.71,3.69
COc1cc(N2CCN(C(C)C)CC2)ccc1Nc1nc(Nc2cccc3ncccc23)c2cc[nH]c2n1,0.41,-0.04,3.16,1.51,0.56,0.08,1.34,1.05,2.42,-2.4
CCS(=O)(=O)c1ccc(OC)c(Nc2ncc(-c3cccc(F)c3)o2)c1,17.6,40.2,76.2,14.2,55.3,23.3,74.5,17.6,-2.12,6.63
COc1cccc(Nc2nccc(-c3cnn4ncccc34)n2)c1,1.33,7.08,19.3,9.62,25.1,33,78.9,16.7,30.3,3.96
O=C(O[C@H]1CN[C@H](C#Cc2cc3ncnc(Nc4ccc(OCc5cccc(F)c5)c(Cl)c4)c3s2)C1)N1CCOCC1,-0.16,4.25,1.43,1.9,-0.14,3.48,2.29,-1.46,-3.98,3.72
NS(=O)(=O)c1ccc(N/N=C2\C(=O)Nc3cccc(CCc4ccncc4)c32)cc1,1.66,4.48,10.8,5.3,12,64.3,79.3,50.7,-1.59,0.03
CCN1CCC(C(=O)Nc2n[nH]c3nnc(-c4cccc(F)c4F)cc23)CC1,1.49,1.72,3.35,0.76,1.26,1.71,6.05,-1.16,-3.82,-1.35
COC(=O)Nc1nc2cc(Oc3ccc(NC(=O)Nc4ccccc4)cc3)ccc2[nH]1,-0.59,4.41,3.18,16.5,22.1,5.43,14.2,-4.53,-1.49,1.8
Cc1nnc(-c2cccc(-c3ccc(C(=O)NCC4CC4)cc3)c2)o1,0.59,5.74,2.02,3.18,1.49,1.38,4.66,-2.89,-4.07,4.15
CNC(=O)c1sc(-n2cnc3cc(OC)c(OC)cc32)cc1OCc1ccccc1C(F)(F)F,1.34,4.08,10.1,1.22,0.98,2.13,3.19,-3.62,-3.45,1.67
Cc1ccc(-c2cc3c(NC(=O)C4CC4)ncnc3o2)cc1,1.04,2.06,13.3,2.75,3.26,2.89,3.69,0.76,-1.62,9.35
CS(=O)(=O)Nc1ccc(-c2ccc3c(NC(=O)C4CC4)n[nH]c3c2)cc1,0.84,1.59,7.28,1.26,3.04,-0.08,5.66,1.14,-2.13,2.75
